Shown are actives, neighbours in structure and some others; about 6.1% of the full set was active somewhere.
D3 antag: qHTS of D3 Dopamine Receptor Antagonist: qHTS; 360,000 tested, 2.5% active; max response, negative = inhibition, %; D(3) dopamine receptor (Homo sapiens), P35462; D3R cells, DiscoveRx beta-arrestin luminescence, antagonist mode; hits give low values; AID 652054, 2013; in the data active = max response below about -50%; note: % is set by controls: 0 for no effect and ±100 for the full control effect
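Cells plated overnight at 1500 cells/well, then exposed to library compounds with dopamine controls for 90 minutes at 37 degrees C. DiscoveRx reagent added for 30–60 minutes at room temperature; luminescence read, quantitative HTS format.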
D1 PAM: Potentiators of Human D1 Dopamine Receptor: qHTS; D(1A) dopamine receptor (Homo sapiens), P21728; HEK293 TREx D1 cells, calcium flux, dopamine EC20 potentiation; potentiation, % at 10 µM; 360,000 tested, 0.036% active; AID 504651, 2011; in the data active = potentiation above about 30%; note: 0% is about no effect
Target sequence (P21728 whole entry, looked up): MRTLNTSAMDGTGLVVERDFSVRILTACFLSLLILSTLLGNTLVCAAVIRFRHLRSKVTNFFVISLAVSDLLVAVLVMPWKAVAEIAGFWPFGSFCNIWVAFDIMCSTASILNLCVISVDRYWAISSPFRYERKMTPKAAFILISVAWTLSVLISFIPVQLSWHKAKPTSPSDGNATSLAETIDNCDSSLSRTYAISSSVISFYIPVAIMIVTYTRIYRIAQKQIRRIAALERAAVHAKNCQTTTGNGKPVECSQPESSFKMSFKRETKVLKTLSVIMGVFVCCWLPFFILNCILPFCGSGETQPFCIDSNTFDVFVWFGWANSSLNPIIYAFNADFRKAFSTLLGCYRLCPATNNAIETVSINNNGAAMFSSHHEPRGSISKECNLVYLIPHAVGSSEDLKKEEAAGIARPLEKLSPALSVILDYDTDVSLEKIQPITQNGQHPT
ERG-DNA inh: qHTS for Small Molecule Inhibitors of the ERG Ets/DNA interaction; Potency, µM (series often up to 76.9 µM), for inactives: top-dose FP activity, negative = inhibition, most hits filed as inhibitors; 370,000 tested, 0.028% active; fluorescence polarization, His-ERG Ets domain / labelled DNA; active = well fitted inhibition curve with a large enough effect in the polarisation, with a control signal flat; the % refers to the polarisation;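 note: polarization taken with two DNA probes labelled with fluorescein and Texas red; potency is the fitted concentration of half-maximal effect; % of control where 0% means no effect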
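His-tagged ERG Ets domain (1 uM in the protein solution; 300mM KCl, 50mM Tris-HCl, 1mM EDTA, 1mM DTT, pH 7.5) received compound, then a probe mix of 5 nM fluorescein-DNA and 100nM Texas-615-DNA. Fluorescence polarization was read for both dyes.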
D1 antagonist: Antagonist of Human D 1 Dopamine Receptor: qHTS | D(1A) dopamine receptor (Homo sapiens), P21728 | HEK293 TREx D1 cells, calcium flux, dopamine EC80; hits give low values | activity change, negative = inhibition, % at 10 µM | 360,000 tested, 3.2% active | AID 504652, 2011; in the data active = activity change below about -30%; note: % is set by controls: 0 for no effect and ±100 for the full control effect
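Using tetracycline-induced force-coupled D1 Hek293 cells and a calcium dye, signals were followed for 180 s after compound, then for 180 s after EC80 dopamine, to detect inhibitors.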
DRD3 agonist: qHTS of D3 Dopamine Receptor Agonist: qHTS; D3R DiscoveRx beta-arrestin cells, luminescence, 90 min; max activation, %; 410,000 tested, 0.58% active; AID 652048, 2013; in the data active = max activation above about 30%; note: 0% is about no effect
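Agonist mode: compounds and dopamine controls were applied to plated cells for 90 min at 37 degrees C after an overnight attachment at 1500 cells/well. Luminescent read-out followed 30 - 60 minutes at room temperature with DiscoveRx detection reagent.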
D1 agonist: Allosteric Agonists of the Human D1 Dopamine Receptor: qHTS | activation, % at 2 µM | HEK293 T-REx D1 cells, calcium flux, agonist mode | 360,000 tested, 1% active | AID 504660, 2011 | D(1A) dopamine receptor (Homo sapiens), P21728; in the data active = activation above about 30%; note: 0% is about no effect
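Inducible HEK293 T-REx D1 cells, force-coupled to calcium signalling, were plated at 4000 cells/well with tetracycline and held overnight at 30 C. After no-wash calcium dye loading, compound-evoked calcium rise over 180 s flagged agonists.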
* hit, by the source's call; ! = not active in a repeat.

Results for COc1ccc(OC)c(NC(=O)C2CCN(c3cc(-c4ccccc4)nc4ncnn34)CC2)c1 ?
D3 antag: 30; D1 PAM: 5; ERG-DNA inh: -5%; D1 antagonist: -4; DRD3 agonist: 5; D1 agonist: 2

How did COC(=O)CSc1nc(NCc2ccccc2)nc(N(C)C)n1 do in these assays?
D3 antag: 0; D1 PAM: -7; ERG-DNA inh: -3%; D1 antagonist: -40*; DRD3 agonist: 12; D1 agonist: 8

How did CC1=C(C(=O)Nc2ccccc2)C(c2cccc(Cl)c2)n2nc(SCC(=O)c3ccc(C)cc3)nc2N1 (stereo not given) do in these assays?
D1 PAM: 0; ERG-DNA inh: 3%; D1 antagonist: 14; DRD3 agonist: -6; D1 agonist: 0

Results for O=C(NC(c1ccc(F)cc1)c1ccc2ccccc2n1)C1CCN(CCOc2ccc(F)cc2)CC1 (stereo not given) ?
D3 antag: inconclusive; DRD3 agonist: -14

Results for CC(=O)Nc1cc(-c2ccc(C(=O)N3CCOCC3)cc2)cn2c(-c3ccc(F)cc3)cnc12 ?
D3 antag: 0; DRD3 agonist: -4

Results for C=C1C(=O)O[C@@H]2[C@H]1CC[C@H](C)[C@]1(O)CCC(=O)[C@@]21C ?
D3 antag: -3; D1 PAM: -3; ERG-DNA inh: -16%; D1 antagonist: 2; DRD3 agonist: 2; D1 agonist: 3

How did CCCCCc1ccc(OCCC[n+]2ccccc2)c(CCCCC)c1 do in these assays?
D3 antag: -15; D1 PAM: -9; ERG-DNA inh: -13%; D1 antagonist: -21; DRD3 agonist: -33; D1 agonist: 159*

How did COc1ccccc1NC(=O)CSc1nnc(C)n1Cc1ccccc1 do in these assays?
D3 antag: 15; D1 PAM: -2; D1 antagonist: -2; DRD3 agonist: -5; D1 agonist: 2

How did O=C(NC1CCCCCC1)C1CCN(C(=O)c2ccc(Br)cc2)CC1 do in these assays?
D3 antag: -1; D1 PAM: 4; ERG-DNA inh: -13%; D1 antagonist: 15; DRD3 agonist: -8; D1 agonist: 0

What do the screens show for `C=CCNc1ncnc2c1[nH]c1ccccc12`?
D3 antag: 3; D1 PAM: -4; ERG-DNA inh: 4%; D1 antagonist: -1; DRD3 agonist: -5; D1 agonist: 7

What do the screens show for `CCOc1ccc(CN2CCN(C(=O)c3ccccc3)CC2)cc1`?
D3 antag: -80*; D1 PAM: 2; ERG-DNA inh: 8%; D1 antagonist: -11; DRD3 agonist: -15; D1 agonist: 3

What do the screens show for `CCOC(=O)C1(Cc2ccc(OC)cc2)CCN(C(=O)CCn2ccc(C)n2)CC1`?
D3 antag: 6; D1 PAM: -1; ERG-DNA inh: -5%; D1 antagonist: 9; DRD3 agonist: 4; D1 agonist: 0

How did COC(=O)CCS(=O)(=O)c1nc(-c2ccccc2)cc(C(F)(F)F)n1 do in these assays?
D3 antag: -78*; D1 PAM: -10; ERG-DNA inh: -11%; D1 antagonist: 43; DRD3 agonist: -61; D1 agonist: -2

What do the screens show for `CCCC(=O)NC(=S)c1c(C)n(C)n(-c2ccccc2)c1=O`?
D3 antag: 72; D1 PAM: 3; ERG-DNA inh: 0%; D1 antagonist: 1; DRD3 agonist: 38*; D1 agonist: 4

What do the screens show for `CN1CCN(C2Cc3cc(Cl)ccc3Sc3cc(F)ccc32)CC1` (stereo not given)?
D3 antag: -93*; ERG-DNA inh: -1%; DRD3 agonist: -54

What do the screens show for `O=C(Nc1cc(-c2nc3cc(Cl)ccc3o2)ccc1Cl)c1ccco1`?
D1 PAM: -3; ERG-DNA inh: 0%; D1 antagonist: 2; DRD3 agonist: 2; D1 agonist: 0

What do the screens show for `COc1ccccc1N(CC(=O)NCCSCc1ccc(Cl)cc1)S(C)(=O)=O`?
D3 antag: 2; D1 PAM: -7; ERG-DNA inh: 12%; D1 antagonist: -58*!; DRD3 agonist: -4; D1 agonist: 6

How did COC(=O)c1scc(S(=O)(=O)C(C)(C)C)c1N do in these assays?
D3 antag: 19; D1 PAM: -1; ERG-DNA inh: 4%; D1 antagonist: -37*; DRD3 agonist: 2; D1 agonist: 4

Results for Cc1ccc(C(C)C)c(OCCSc2nc(-c3ccccc3F)nc3cc(=O)[nH]n23)c1 ?
D1 PAM: -6; ERG-DNA inh: -5%; D1 antagonist: -12; DRD3 agonist: 1; D1 agonist: 38*

How did CC(C)OC(=O)c1ccccc1C(=O)c1ccc(N)c([N+](=O)[O-])c1 do in these assays?
D3 antag: -3; D1 PAM: -5; ERG-DNA inh: -3%; D1 antagonist: -34*; DRD3 agonist: 0; D1 agonist: -1

How did COc1ccccc1C(=O)n1nc(-c2cccnc2)nc1NCc1ccccc1 do in these assays?
D3 antag: 3; D1 PAM: -2; ERG-DNA inh: 4%; D1 antagonist: 7; DRD3 agonist: 4; D1 agonist: 3

What do the screens show for `O=C(CN1CCN(c2ncccn2)CC1)Nc1ccccc1-n1cccc1`?
D3 antag: -16; D1 PAM: -9; D1 antagonist: -3; DRD3 agonist: -12; D1 agonist: 9

Results for CCCC(C(=O)Nc1ccncc1)c1ccccc1 (stereo not given) ?
D3 antag: 24; D1 PAM: -6; ERG-DNA inh: 11%; D1 antagonist: -40*; DRD3 agonist: -16; D1 agonist: 9

Results for CCOC(=O)C1CCCN(CC(=O)c2ccc(F)cc2)C1 (stereo not given) ?
D3 antag: -66*; D1 PAM: -6; ERG-DNA inh: -10%; D1 antagonist: 7; DRD3 agonist: -14; D1 agonist: 3

What do the screens show for `C[C@H](CO)N1C[C@H](C)[C@@H](CN(C)C(=O)Nc2ccccc2)Oc2c(cccc2N(C)C)C1=O`?
D3 antag: -9; ERG-DNA inh: 9%; DRD3 agonist: -4

Results for CC(C)(C)N(Cc1ccccc1)C(=O)CN1C(=O)c2ccccc2C1=O ?
D3 antag: -13; D1 PAM: -10; ERG-DNA inh: -2%; D1 antagonist: -4; DRD3 agonist: -1; D1 agonist: 0

How did Cc1nc2ccccn2c1C(=O)NC1CCCc2ccccc21 (stereo not given) do in these assays?
D3 antag: 37; D1 PAM: -7; ERG-DNA inh: -4%; D1 antagonist: -34*; DRD3 agonist: 1; D1 agonist: 6

Bioassay records from PubChem BioAssay.
